According to PubChem BioAssay:
A number with no mark means an inactive call. The rule behind the calls is not given here.

Target: Pantothenate synthetase (Mycobacterium tuberculosis (strain ATCC 25618 / H37Rv)) (UniProt P9WIL5)
Test: Recombinant Mtb pantothenate synthetase (PanC) inhibitors, coupled enzyme, confirmatory (AID 375);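 note: 0% = full reaction with vehicle and 100% = no enzyme background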
Details: coupled enzyme assay; at 10 µM, stronger effect = higher value

Sequence of Pantothenate synthetase (Mycobacterium tuberculosis (strain ATCC 25618 / H37Rv)) (P9WIL5 whole entry, looked up): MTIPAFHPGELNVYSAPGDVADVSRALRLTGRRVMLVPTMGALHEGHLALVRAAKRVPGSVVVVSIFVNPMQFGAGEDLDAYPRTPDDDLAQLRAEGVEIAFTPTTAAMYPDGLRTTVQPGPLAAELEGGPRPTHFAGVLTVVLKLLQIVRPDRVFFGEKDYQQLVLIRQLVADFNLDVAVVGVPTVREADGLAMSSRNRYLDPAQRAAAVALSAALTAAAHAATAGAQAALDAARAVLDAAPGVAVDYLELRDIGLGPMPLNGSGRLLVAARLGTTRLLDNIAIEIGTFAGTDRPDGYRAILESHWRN

SMILES	inhibition [%]
CN(C)[C@@H]1C(=O)C(C(N)=O)=C(O)[C@@]2(O)C(=O)C3=C(O)c4c(O)ccc(Cl)c4[C@@H](O)[C@H]3C[C@@H]12	0
O=C(Nc1ccc(CN2CCOCC2)cc1)c1cc2ccccc2oc1=O	4
CN(C)S(=O)(=O)c1ccc2c(c1)c(=O)c(C(=O)NCCCN1CCCCCC1)cn2C	0
CC(C(N)=O)N1C(=O)C2C3C=CC(C3)C2C1=O (centres undefined)	2
